# Legend:
# Assay in all cases: DAPPL (digital affinity profiling via proximity ligation, sequencing); 10 mM Tris-HCl pH 7.5, 50 mM NaCl, 1 mM DTT, 4% glycerol, room temperature, 30 min; GST-TFs on glutathione beads, 16-mer random dsDNA library, 0.1% formaldehyde crosslink after washing; high values mean tight binding
# Conditions in all cases: protein: recombinant; tags: N-terminal GST; dsDNA, one strand shown
# FLI1 = molecular target: T1, FLI1 (Homo sapiens, UniProt Q01543 1-452)
# T1 sequence: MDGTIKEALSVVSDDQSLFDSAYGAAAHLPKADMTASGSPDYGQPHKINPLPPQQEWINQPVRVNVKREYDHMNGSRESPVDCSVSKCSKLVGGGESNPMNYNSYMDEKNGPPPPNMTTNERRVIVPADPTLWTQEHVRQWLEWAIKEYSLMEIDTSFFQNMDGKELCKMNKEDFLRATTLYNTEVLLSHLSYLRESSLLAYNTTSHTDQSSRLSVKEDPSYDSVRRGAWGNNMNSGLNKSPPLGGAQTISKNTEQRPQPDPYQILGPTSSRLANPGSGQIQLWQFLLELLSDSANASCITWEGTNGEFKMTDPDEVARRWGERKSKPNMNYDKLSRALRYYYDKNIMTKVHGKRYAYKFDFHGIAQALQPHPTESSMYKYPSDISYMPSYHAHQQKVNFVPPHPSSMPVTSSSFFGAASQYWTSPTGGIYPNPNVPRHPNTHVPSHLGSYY
# Outline: (§1)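 Pools were built from human transcription factors expressed in yeast as GST fusions, captured on glutathione beads and DNA-barcoded, along with a tag-only sample. Incubation with 200 nmole of a 16-mer random double-stranded DNA library lasted 30 min at room temperature in Tris/NaCl/DTT/glycerol buffer, and was followed by washing, 0.1% formaldehyde crosslinking, proximity ligation, PCR amplification and Illumina NextSeq500 sequencing. Binding signal is the quotient of each hexamer's read frequency for a factor and its frequency for the tag-only sample.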
# ELK1 = molecular target: T2, ELK1 (Homo sapiens, UniProt P19419 1-428)
# T2 sequence: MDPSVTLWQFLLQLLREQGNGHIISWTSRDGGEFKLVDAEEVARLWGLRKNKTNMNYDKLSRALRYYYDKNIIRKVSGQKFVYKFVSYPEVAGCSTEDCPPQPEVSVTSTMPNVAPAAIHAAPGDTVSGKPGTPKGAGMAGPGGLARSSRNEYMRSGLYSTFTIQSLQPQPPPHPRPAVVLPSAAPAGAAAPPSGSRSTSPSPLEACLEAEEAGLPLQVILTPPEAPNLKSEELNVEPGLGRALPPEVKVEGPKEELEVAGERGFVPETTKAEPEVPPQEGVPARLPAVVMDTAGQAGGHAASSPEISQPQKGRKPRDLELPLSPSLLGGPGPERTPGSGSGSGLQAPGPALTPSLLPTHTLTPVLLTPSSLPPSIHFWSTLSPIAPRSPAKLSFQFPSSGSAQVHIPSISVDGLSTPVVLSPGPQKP
# Outline: as §1
# ELF1 = ELF1 (Homo sapiens, UniProt P32519 1-619)
# Outline: as §1
# EHF = molecular target: T3, EHF (Homo sapiens, UniProt Q9NZC4 1-300)
# T3 sequence: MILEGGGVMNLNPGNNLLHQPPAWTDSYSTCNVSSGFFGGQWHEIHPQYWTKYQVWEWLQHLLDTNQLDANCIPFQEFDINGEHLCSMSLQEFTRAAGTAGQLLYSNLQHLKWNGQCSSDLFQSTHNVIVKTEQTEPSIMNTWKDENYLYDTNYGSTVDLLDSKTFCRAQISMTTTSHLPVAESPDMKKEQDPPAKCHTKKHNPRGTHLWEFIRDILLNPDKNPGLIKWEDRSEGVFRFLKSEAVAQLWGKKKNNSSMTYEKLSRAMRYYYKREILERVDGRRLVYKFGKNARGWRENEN
# Outline: as §1
# SPI1 = SPI1 (Homo sapiens, UniProt P17947 1-270)
# Outline: as §1
# SPIB = SPIB (Homo sapiens, UniProt Q01892 1-262)
# Outline: as §1
# ETV5 = ETV5 (Homo sapiens, UniProt P41161 1-510)
# Outline: as §1
# ETV2 = molecular target: T4, ETV2 (Homo sapiens, UniProt O00321 1-342)
# T4 sequence: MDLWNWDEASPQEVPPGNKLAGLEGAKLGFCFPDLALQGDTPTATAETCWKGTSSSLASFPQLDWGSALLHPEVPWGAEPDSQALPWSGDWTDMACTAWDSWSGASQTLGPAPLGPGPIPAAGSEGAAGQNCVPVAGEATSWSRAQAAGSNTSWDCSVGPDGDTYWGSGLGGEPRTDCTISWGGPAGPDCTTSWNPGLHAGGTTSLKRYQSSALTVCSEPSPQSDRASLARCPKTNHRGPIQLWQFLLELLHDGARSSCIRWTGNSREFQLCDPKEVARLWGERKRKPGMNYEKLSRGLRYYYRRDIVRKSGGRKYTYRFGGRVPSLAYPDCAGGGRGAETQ
# Outline: as §1
# ETV1 = ETV1 (Homo sapiens, UniProt P50549 1-477)
# Outline: as §1
# ETV7 = molecular target: T5, ETV7 (Homo sapiens, UniProt Q9Y603 1-341)
# T5 sequence: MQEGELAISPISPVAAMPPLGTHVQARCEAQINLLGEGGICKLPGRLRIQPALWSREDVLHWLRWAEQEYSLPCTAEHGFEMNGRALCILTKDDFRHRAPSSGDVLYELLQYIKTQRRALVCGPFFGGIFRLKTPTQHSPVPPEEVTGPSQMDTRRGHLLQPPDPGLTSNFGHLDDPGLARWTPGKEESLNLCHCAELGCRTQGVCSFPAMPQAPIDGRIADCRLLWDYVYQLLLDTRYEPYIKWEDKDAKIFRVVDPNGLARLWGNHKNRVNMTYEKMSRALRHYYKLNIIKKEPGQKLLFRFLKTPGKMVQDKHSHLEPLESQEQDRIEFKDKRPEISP
# Outline: as §1
# ETV6 = ETV6 (Homo sapiens, UniProt P41212 1-452)
# Outline: as §1
# ETV1, sequence (P50549 whole entry): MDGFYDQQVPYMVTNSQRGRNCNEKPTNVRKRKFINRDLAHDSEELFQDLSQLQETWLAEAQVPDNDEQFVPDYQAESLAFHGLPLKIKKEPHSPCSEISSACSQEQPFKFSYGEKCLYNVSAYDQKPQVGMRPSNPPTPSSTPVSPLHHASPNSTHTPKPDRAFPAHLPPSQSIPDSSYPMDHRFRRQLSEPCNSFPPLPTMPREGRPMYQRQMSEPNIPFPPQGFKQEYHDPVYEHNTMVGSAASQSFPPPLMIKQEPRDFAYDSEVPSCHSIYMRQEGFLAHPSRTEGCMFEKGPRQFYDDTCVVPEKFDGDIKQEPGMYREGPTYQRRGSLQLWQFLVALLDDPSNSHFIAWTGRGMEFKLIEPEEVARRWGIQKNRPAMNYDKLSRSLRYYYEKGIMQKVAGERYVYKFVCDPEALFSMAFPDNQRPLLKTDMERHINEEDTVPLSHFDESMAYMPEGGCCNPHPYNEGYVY
# ELF1, sequence (P32519 whole entry): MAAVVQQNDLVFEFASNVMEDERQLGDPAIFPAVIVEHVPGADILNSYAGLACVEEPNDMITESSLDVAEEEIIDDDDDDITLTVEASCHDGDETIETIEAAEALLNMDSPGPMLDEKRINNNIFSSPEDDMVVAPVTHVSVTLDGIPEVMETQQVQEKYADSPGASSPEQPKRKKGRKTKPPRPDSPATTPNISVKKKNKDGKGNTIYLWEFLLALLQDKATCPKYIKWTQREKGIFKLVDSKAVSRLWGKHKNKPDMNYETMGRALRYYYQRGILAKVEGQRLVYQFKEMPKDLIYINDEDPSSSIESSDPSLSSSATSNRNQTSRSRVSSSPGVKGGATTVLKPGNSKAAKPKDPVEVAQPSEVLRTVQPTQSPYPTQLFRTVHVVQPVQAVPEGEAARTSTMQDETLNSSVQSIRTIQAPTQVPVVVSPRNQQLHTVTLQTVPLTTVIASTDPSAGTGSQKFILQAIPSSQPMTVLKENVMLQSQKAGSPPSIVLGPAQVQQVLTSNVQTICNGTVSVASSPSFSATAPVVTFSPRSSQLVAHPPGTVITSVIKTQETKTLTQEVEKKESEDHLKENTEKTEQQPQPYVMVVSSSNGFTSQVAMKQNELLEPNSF
# SPIB, sequence (Q01892 whole entry): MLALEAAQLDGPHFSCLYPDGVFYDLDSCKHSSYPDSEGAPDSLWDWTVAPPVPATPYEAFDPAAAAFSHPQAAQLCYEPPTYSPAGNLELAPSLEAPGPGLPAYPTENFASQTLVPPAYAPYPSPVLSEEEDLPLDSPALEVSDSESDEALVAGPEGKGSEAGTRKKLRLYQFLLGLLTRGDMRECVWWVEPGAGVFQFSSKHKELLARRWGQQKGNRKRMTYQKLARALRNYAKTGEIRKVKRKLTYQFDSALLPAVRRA
# ETV6, sequence (P41212 whole entry): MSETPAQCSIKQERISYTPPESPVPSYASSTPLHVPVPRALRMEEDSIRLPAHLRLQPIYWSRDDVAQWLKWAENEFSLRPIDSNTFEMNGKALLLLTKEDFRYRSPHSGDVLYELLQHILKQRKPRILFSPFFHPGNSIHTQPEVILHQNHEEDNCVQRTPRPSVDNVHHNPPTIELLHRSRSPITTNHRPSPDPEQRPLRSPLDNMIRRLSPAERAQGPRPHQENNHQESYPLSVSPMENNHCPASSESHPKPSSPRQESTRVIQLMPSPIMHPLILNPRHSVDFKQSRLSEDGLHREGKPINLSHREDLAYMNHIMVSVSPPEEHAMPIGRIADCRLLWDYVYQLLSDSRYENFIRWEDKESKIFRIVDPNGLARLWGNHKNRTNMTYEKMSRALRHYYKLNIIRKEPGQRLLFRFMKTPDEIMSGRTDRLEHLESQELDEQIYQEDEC
# ETV5, sequence (P41161 whole entry): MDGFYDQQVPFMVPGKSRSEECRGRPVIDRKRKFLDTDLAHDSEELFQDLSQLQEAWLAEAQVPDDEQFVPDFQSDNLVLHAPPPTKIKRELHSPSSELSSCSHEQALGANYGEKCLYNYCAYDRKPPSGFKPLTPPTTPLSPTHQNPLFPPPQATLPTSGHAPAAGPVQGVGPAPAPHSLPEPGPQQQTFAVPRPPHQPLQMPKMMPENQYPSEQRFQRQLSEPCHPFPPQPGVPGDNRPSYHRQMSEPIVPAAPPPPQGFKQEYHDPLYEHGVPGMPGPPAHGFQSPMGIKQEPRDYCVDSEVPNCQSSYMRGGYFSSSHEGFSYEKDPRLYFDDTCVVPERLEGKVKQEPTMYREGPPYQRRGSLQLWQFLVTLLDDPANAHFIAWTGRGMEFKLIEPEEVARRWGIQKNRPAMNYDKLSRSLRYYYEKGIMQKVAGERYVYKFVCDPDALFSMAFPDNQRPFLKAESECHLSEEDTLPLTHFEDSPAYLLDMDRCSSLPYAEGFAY
sequence,measurement,setting,value
ACGGTT,binding signal,FLI1,"1.07 fold enrichment (6-mer frequency, TF over GST control)"
same,binding signal,ELK1,"1.02 fold enrichment (6-mer frequency, TF over GST control)"
same,binding signal,ELF1,"1.03 fold enrichment (6-mer frequency, TF over GST control)"
same,binding signal,EHF,"1.04 fold enrichment (6-mer frequency, TF over GST control)"
same,binding signal,SPI1,"1.02 fold enrichment (6-mer frequency, TF over GST control)"
same,binding signal,SPIB,"1.02 fold enrichment (6-mer frequency, TF over GST control)"
same,binding signal,ETV5,"1 fold enrichment (6-mer frequency, TF over GST control)"
same,binding signal,ETV2,"1.16 fold enrichment (6-mer frequency, TF over GST control)"
same,binding signal,ETV1,"1.08 fold enrichment (6-mer frequency, TF over GST control)"
same,binding signal,ETV7,"1.04 fold enrichment (6-mer frequency, TF over GST control)"
same,binding signal,ETV6,"1.01 fold enrichment (6-mer frequency, TF over GST control)"

# Reference: article PMC7862700, “An all-to-all approach to the identification of sequence-specific readers for epigenetic DNA modifications on cytosine”
